Source: PubChem BioAssay (NCATS)
Active and inactive are the calls of the source. Entries that show only a call come without a potency. The call rests on the fitted dose curve; in most records, active means well fitted cell-killing curve with a large enough effect; inconclusive means small, poorly fitted or top-dose-only effect; inactive means flat fitted curve, though single readings scatter.

assay: Cell Viability - LYMP1-002 - Assay at 24 hr (AID 993); details: LYMP1-002 lymphoblastoid cells viability; series mostly up to 92.2 µM
From the text: NIH Chemical Genomics Center [NCGC]
NIH Molecular Libraries Screening Centers Network [MLSCN]
National Institutes of Environmental Health Sciences [NIEHS]
National Toxicology Program [NTP]
We have developed a 1536-well cell-based assay for quantitative high throughput screening (qHTS) against a number of cell lines to determine in vitro cytotoxicity of small molecules. This particular assay uses a human lymphoblastoid cell line (LYMP1-002) purchased from Coriell Institute for Medical Research.
NCGC Assay Protocol Summary:
The CellTiter-Glo luminescent cell viability assay (Promega) is a homogeneous method to measure the number of viable cells in culture. The end point readout of this assay is based on quantitation of intracellular ATP, an indicator of metabolic activity, using the luciferase reaction. Luciferase catalyzes the oxidation of beetle Luciferin to oxyluciferin and light in the presence of ATP. The luminescent signal is proportional to amount of ATP present.
Using the CellTiter-Glo luminescent cell viability assay, the amount of cellular ATP was measured in the lymphoblastoid cell line with complete culture medium following compound treatment for 24 hours. The assay was performed in opaque white Kalypsys 1536-well plates. In the screen, tetraoctylammonium bromide was used as positive control. Library compounds were measured for their ability to cause acute toxicity in the cell line, as reflected by a decrease in intracellular ATP levels, in a concentration-dependent manner. […] AC50 values were determined from concentration-response data modeled with the standard Hill equation.
qHTS protocol for CellTiter Glo lymphoblastoid cellular assay
[Step] [Parameter] [Value] [Description]
1. Reagent; 5 uL; 2500 lymphoblastoid cells/well
2. Time; 5 hr; 37 C incubation
4. Controls; 23 nL; Tetraoctylammonium bromide 6.4pM to 92 uM
5. Time; 24 hr; 37 C incubation
6. Reagent; 5 uL; CellTiter Glo reagent
7. Time; 30 min; Room Temperature
8. Detection; Luminescence; Viewlux plate reader
Keywords: cell viability, cytotoxicity, lymphoblastoid cell line, luminescence, NTPHTS, NTPHTS_NCGC, NIEHS, DSSTox, MLSMR, MLSCN, NIH Roadmap, qHTS, NCGC

SMILES | Potency
c1ccc2c(c1)ccc1ncccc12 | inactive
Cc1ccc(N(C)C)cc1 | inactive
O=C(O)CN(CC(=O)O)CC(=O)O | inactive
CCOc1ccccc1N | inactive
CCCCCCCCC | inactive
NCCCCCCN | inactive
CNc1ccc([N+](=O)[O-])cc1 | inactive
C=CCCC | inactive
CC(C)(O)C(=O)O | inactive
CC(C)CO | inactive
Cc1c(C(=O)O)cccc1[N+](=O)[O-] | inactive
O=Cc1c(Cl)cccc1Cl | inactive
O=C(O)c1cc(Cl)cc(Cl)c1 | inactive
c1ccc2c(c1)Oc1ccccc1S2 | inactive
CCCCCCC=O | inactive
C=C(C)OC(C)=O | inactive
CC(C)=CCl | inactive
COCCOC(=O)c1ccccc1C(=O)OCCOC | inactive
COC(=O)CCC(=O)OC | inactive
Nc1cccc(C(F)(F)F)c1 | inactive

SMILES | Potency
NC(N)=S | inactive
CC(=O)OC(C)C | inactive
Cc1ccc2nc(-c3ccc(N)cc3)sc2c1S(=O)(=O)O | inactive
CC(=O)OC(C)=O | inactive
O=C(O)CCSSCCC(=O)O | inactive
CC(C)=CCC/C(C)=C/C=O | inactive
C=CCOC(=O)CCCCCCCC | inactive
Cc1cc(C2(c3cc(C)c(O)cc3C)OS(=O)(=O)c3ccccc32)c(C)cc1O | inactive
COc1ccc(OC)cc1 | inactive
O=C1OC(=O)c2c(Cl)c(Cl)c(Cl)c(Cl)c21 | inactive
ClC/C=C/CCl | inactive
O=C(O)c1cccc(Cl)c1Cl | inactive
Cc1ccc(C)c(N)c1 | inactive
CCCCCCC(=O)O | inactive
CC/C=C1/OC(=O)c2ccccc21 | inactive
C=C(C)C1CC=C(C)C(OC(C)=O)C1 (stereo not given) | inactive
CCCCCCCN | inactive
CSCCC=O | inactive
Nc1ccccc1[N+](=O)[O-] | inactive
Cc1ccccc1C(N)=O | inactive
